PubChem BioAssay (NCI)
This is part of a sample that, as a whole, favours compounds with a hit. Of some 83,000 tested, about 20% had one in any assay.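 48-hour exposure, single concentration, 96-well plates; percent growth endpoint where 0 means no net growth. Active: below 10.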 Values without a mark were called inactive. The source made the active and inactive calls.

Legend:
Test in all cases: NCI-60 one-dose screen, 48 h (100 = growth as untreated, 0 = no growth, -100 = all killed)
Settings in all cases: 10 µM unless noted
[1] = tested on: SK-MEL-2 melanoma
[2] = tested on: EKVX NSCLC
[3] = tested on: SN12C renal
[4] = tested on: UO-31 renal
[5] = tested on: TK-10 renal
[6] = tested on: ACHN renal
[7] = tested on: CAKI-1 renal
[8] = tested on: A498 renal
[9] = tested on: CCRF-CEM leukemia
[10] = tested on: MOLT-4 leukemia
[11] = tested on: SR leukemia
[12] = tested on: RPMI-8226 leukemia
[13] = tested on: OVCAR-8 ovarian
[14] = tested on: OVCAR-5 ovarian
[15] = tested on: OVCAR-4 ovarian
[16] = tested on: SK-OV-3 ovarian
[17] = tested on: IGROV1 ovarian
[18] = tested on: OVCAR-3 ovarian
[19] = tested on: HS 578T breast
[20] = tested on: NCI/ADR-RES ovarian

Structure (SMILES) | growth [1] [%] | growth [2] [%] | growth [3] [%] | growth [4] | growth [5] | growth [6] | growth [7] | growth [8] | growth [9] | growth [10] | growth [11] | growth [12] | growth [13] [%] | growth [14] [%] | growth [15] [%] | growth [16] [%] | growth [17] | growth [18] | growth [19] [%] | growth [20]
C=C1C(=O)O[C@H]2[C@H]1CC/C(CNS(=O)(=O)c1cccc3ccccc13)=C\CC[C@@]1(C)O[C@@H]21 | 59.4 | 59.4 | 11.9 | 21.9% | 8.61% (active) | 3.67% (active) | 34.5% | 70.9% | 1.32% (active) | 6.51% (active) | 10.7% | -16.5% (active) | 38.5 | 61.9 | 42.8 | 107 | 15.4% | 11.1% | 60.9 | 
OCc1cnc2ccccc2c1NC1CCCCCC1 | 100 | 78.7 | 93.8 | 67.1% | 96.2% | 92.3% | 73.1% | 79.4% | 85.1% | 91.5% | 91.4% | 75% | 84.7 | 100 | 86.3 | 97.7 | 95.5% | 89.5% | 90.5 | 57.5%
CCOc1ccc(Nc2nc(-c3ccc4c(c3)NC(=O)CO4)cs2)cc1 | 81.3 | 89 | 78.6 | 63.7% | 85.5% | 52.3% | 108% | 103% | 32.9% | 6.58% (active) | 64.6% | 28% | 62.8 | 92.8 | 25 | 100 | 94.3% | 73.7% | 107 | 14.4%
NNC(=O)c1ccc(-n2nc(-c3ccccc3)c3ccccc32)cc1 | 79.3 | 63.4 | 75.1 | 68% | 110% | 85.6% | 76.5% | 75% | 37.2% | 74.8% | 83.5% | 86.4% | 77 | 93.8 | 23.9 | 98.9 | 73.7% | 8.87% (active) | 73 | 91.5%
O=C1c2c(c3c4cccc(F)c4[nH]c3c3ccc4ccccc4c23)C(=O)N1O | 51.5 | 63.8 | 41.5 | 30.4% | 91.1% | 27.8% | 29.4% | 27.2% | 7.09% (active) | 3.29% (active) | 7.28% (active) | 0.257% (active) | 42.2 | 103 | 56.6 | 75.5 | 35.2% | 36% | 62.1 | 
CN1C(N2CCN(S(=O)(=O)c3ccccc3)CC2)=NS(=O)(=O)c2ccccc21 | 56.7 | 111 | 90.7 | 72.4% | 114% | 106% | 104% | 155% | 118% | 178% | 32.2% | 98.4% | 80 | 97.9 | 111 | 109 | -25.4% (active) | 101% | 82.5 | 99.7%
O=C(Nc1ncc(Cc2cc(Cl)ccc2Cl)s1)c1cccs1 | 50.5 | 64 | 65.4 | 62.5% | 68.4% | 60.8% | 42.4% | 65.3% | 49.6% | 63.2% | 22.9% | 57.2% | 74.4 | 73.9 | 80 | 72.1 | 59.3% | 65.2% | 74.3 | 34.7%
CN(C)CCC(=O)c1ccc([N+](=O)[O-])cc1 | 109 | 106 | 99.1 | 85.9% | 98.2% | 110% | 96.3% | 88.4% | 97.2% | 112% | 97.8% | 89% | 110 | 102 | 100 | 99.5 | 109% | 110% | 107 | 107%
O=Cc1ccc(-c2cn3ccnc3c(-c3ccc4ncn(Cc5ccccc5)c4c3)n2)cc1 | 72.2 | 79.1 | 79.3 | 17.8% | 99.3% | 88.4% | 63.4% | 88.8% | 22.1% | 41.3% | 52.5% | 17.5% | 56 | 102 | 83.1 | 94.9 | 78.7% | 76.3% | 54.4 | 62.6%
CC(=O)OC[C@]12CC[C@@H](C(=O)CBr)[C@@H]1[C@H]1CC[C@@H]3[C@@]4(C)CC[C@H](OC(C)=O)C(C)(C)[C@@H]4CC[C@@]3(C)[C@]1(C)CC2 | 92.3 | 107 | 87 | 90.7% | 108% | 98.8% | 77.4% | 121% | -17.4% (active) | -5.01% (active) | 4.82% (active) | 91.4% | 81.9 | 102 | 94 | 90 | -1.69% (active) | 101% | 101 | 110%
Oc1c(Cl)cc(Cl)c(Cl)c1CNCCNCc1c(O)c(Cl)cc(Cl)c1Cl | 18.3 | 22.4 | 36.2 | 0.579% (active) | 39.5% | 8.86% (active) | 9.72% (active) | 51.3% | 4.31% (active) | 10% | 1.15% (active) | 18% | 11.3 | 54 | 22.6 | 22 | 16.4% | 19.1% | 57.7 | 4.33% (active)
N#CC1C(C#N)C2c3ccccc3C=CN2C1C(=O)c1ccc(Br)cc1 (configuration not stated) | 98.3 | 93 | 88.6 | 99.2% | 111% | 90.3% | 89.8% | 101% | 99.2% | 102% | 99.9% | 110% | 94.9 | 98 | 54.3 | 108 | 102% | 109% | 103 | 94.7%
COc1ccc(/C=C/c2nc(Nc3ccc(S(=O)(=O)Nc4nc(C)cc(C)n4)cc3)c3ccccc3n2)cc1 | 75.2 | 72 | 76.8 | 51.8% | 71.1% | 57.7% | 53.1% | 7.8% (active) | 61.5% | 65.7% | 49.5% | 62.3% | 66.1 | 74.9 | 77.2 | 90.9 | 90.8% | 79.6% | 83.1 | 73.1%
COc1cc(NCCCCCNC(C)(C)C)c2ncccc2c1 | 113 | 95.9 | 86.7 | 75.8% | 95.7% | 104% | 78.7% | 103% | 51.8% | 105% | 113% | 7.94% (active) | 102 | 110 | 22.6 | 97 | 37.2% | 81.2% | 88.3 | 85.4%
CCCN1[C@@H]2CC[C@H]1/C(=C\c1ccc(OC)c(OC)c1)C(=O)/C2=C/c1ccc(OC)c(OC)c1 | 53.6 | 37.7 | 49.9 | 33.6% | 67.2% | 47.3% | 45.9% | 23.6% | 30.6% | 29.5% | 26.8% | 9.06% (active) | 35.5 | 78.2 | 46 | 66.2 | 56.8% | 56.9% | 54.2 | 
O=C1c2cccc3c(-c4ccc5c(c4)ncn5C4CCCCC4)ccc(c23)C(=O)N1c1nc2ccccc2s1 | 81.4 | 76.4 | 83.7 | 56.3% | 99.6% | 84.7% | 72.8% | 121% | 83% | 81.1% | 81% | 75.6% | 98 | 102 | 79.1 | 95 | 92.3% | 89.8% | 92.9 | 91.3%
